In assay [1] the target is Lysosomal acid glucosylceramidase (Homo sapiens) (UniProt P04062). The assay is described as follows: Glucocerebrosidase-p2 (AID 348; in the data active = potency below about 10 µM; also: potency is read from the fitted curve at half-maximal effect). The following applies: purified GBA, blue fluorogenic substrate, 40 min. An outline of the steps:
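Compounds titrated from 0.6 nM upwards against 0.2 nM enzyme in pH 5.9 citric acid/KH2PO4, taurocholate, tween-20; blue fluorogenic substrate 80 uM, 40 min room temperature, stopped and read Ex 365/Em 440 for AC50.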

A short description of assay [2]: AP1 Signaling Pathway (AID 357; active = well fitted curve in either direction with a large enough effect, not every such curve was filed as active;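 also: ME-180 reporter cells stimulated with EGF at its EC50 level; % is scaled to controls: 0 for no effect and ±100 for the full control effect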). As to conditions: ME-180 AP-1-bla reporter, EGF-induced, beta-lactamase ratio, 5 h; at 7.69 µM (top of the series) unless noted. An outline of the steps:
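Read-out was the 460nm/530nm emission ratio (excitation 405nm) after CCF4 loading for 2.5 hours at room temperature. Cells carried an AP-1-driven beta-lactamase reporter, were stimulated with EC50 EGF plus compound for 5 hours, and AC50 values came from titrations.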

The target of assay [3] is Cytochrome P450 1A2 (Homo sapiens) (UniProt P05177). Put plainly: p450-cyp1a2 (AID 410; calls by dose curve; also: potency is read from the fitted curve at half-maximal effect). The following applies: recombinant CYP1A2, luciferin-ME demethylation, luminescence; series mostly up to 57 µM. An outline of the steps:
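Inhibition was calculated relative to 57 uM furafylline (full inhibition). The reaction used human CYP1A2 at 20nM with Luciferin-ME at its Km, 100uM, driven by an NADPH-regenerating system for 60 min at room temperature.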

A short description of assay [4]: NFAT Signaling Pathway (AID 444; active = well fitted curve in either direction with a large enough effect, not every such curve was filed as active;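 also: carbachol stimulus at about its EC50 of 1 µM final; % is scaled to controls: 0 for no effect and ±100 for the full control effect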). The following applies: Jurkat NFAT-bla M1, carbachol, beta-lactamase ratio, 5 h; at 7.69 µM (top of the series) unless noted. In short, it runs like this:
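Jurkat cells carrying an NFAT-driven β-lactamase reporter and co-transfected muscarinic M1 receptor were treated with compound plus carbachol (1 uM final, an EC50 level) for 5 h at 37 °C. CCF4 loading followed for 1 h at RT; 460/530 nm ratio gave %activity.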

Assay [5] is described as follows: Stat Signaling Pathway (AID 446; active = well fitted curve in either direction with a large enough effect, not every such curve was filed as active;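 also: ME-180 cervical cancer cells given 40 pM IL-6 alongside compound; SIE-controlled beta-lactamase reporter measured as 460/530 nm FRET emission ratio; % is scaled to controls: 0 for no effect and ±100 for the full control effect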). The following applies: ME-180 (cervical carcinoma) SIE beta-lactamase reporter, IL-6 stimulated, 5 h; at 7.69 µM (top of the series) unless noted. An outline of the steps:
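ME-180 cells carrying a SIE-driven beta-lactamase reporter are stimulated with 40 pM IL-6 for 5 h at 37C in the presence of compound. The 460/530 nm FRET substrate ratio is read after 2.5 h at RT. Data are normalised to 300 pM IL-6 and to 125 nM JAK inhibitor controls.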

The target of assay [6] is Glucocorticoid receptor (Homo sapiens) (UniProt P04150). The assay is described as follows: GR-GFP Redistribution (AID 450;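 active = compounds whose dose series gives a full or clear partial fitted curve of increased nuclear translocation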; also: potency is read from the fitted curve at half-maximal effect). As to conditions: U2OS GR-GFP nuclear translocation, laser cytometry, 2 h.
Assay [7] shares this target. Put plainly: GR-EFC Redistribution (AID 451; calls by dose curve; also: potency is read from the fitted curve at half-maximal effect). As to conditions: CHO-K1 GR-EFC translocation, beta-gal luminescence, 2 h. An outline of the steps:
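CHO-K1 cells stably expressing nuclear-localized β-gal enzyme acceptor and GR fused C-terminally to the enzyme donor fragment; ligand-driven nuclear translocation restores β-gal by complementation. Compounds titrated up to 46 uM final, 2 h at 37 °C; luminescence read.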

Assay [8] addresses Mitogen-activated protein kinase 10 (Mus musculus) (UniProt Q61831). Put plainly: JNK3 AlphaScreen Assay (AID 530; active = well fitted curve in either direction with a large enough effect, not every such curve was filed as active;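 also: kinase came from lysate of stimulated human HepG2 cells; % is scaled to controls: 0 for no effect and ±100 for the full control effect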). As to conditions: JNK3 lysate, c-Jun phosphorylation; series mostly up to 57.1 µM. In short, it runs like this: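 JNK3 came from HepG2 lysates pre-activated with IL-1beta and TNF-alpha and phosphorylated biotinylated GST-cJun (1-79) at 10 uM ATP, pH 7.6, room temperature. Compounds were titrated. AlphaScreen signal used anti-phospho-cJun (Ser73) antibody.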
Background: In Alpha technology, singlet oxygen from a donor bead excites a nearby acceptor bead.

The target in assay [9] is 3',5'-cyclic-AMP phosphodiesterase 4B (Homo sapiens) (UniProt Q07343). The assay is described as follows: qHTS Assay for Inhibitors of PDE-IV (AID 607; active = well fitted activation curve with a large enough effect in the main read-out, with a control signal flat, not every such curve was filed as active; also: % of control where 0% means no effect). As to conditions: HEK293 ACTOne CNG channel cells, membrane potential fluorescence; series mostly up to 22.9 µM. An outline of the steps: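 HEK293 ACTOne cells with CNG channel (1000/well), endogenous PDE4; membrane potential dye, compounds up to 22.9 uM final. Fluorescence Ex 535/Em 590; RO 20-1724 (100 uM final) as reference.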

Assay [10] deals with Cytochrome P450 3A4 (Homo sapiens) (UniProt P08684). Put plainly: qHTS Assay for Activators of Cytochrome P450 3A4 (AID 885). Also: nearly all actives have a fitted effect of over 65% in size. The following applies: recombinant CYP3A4, Luciferin-PPXE luminescence, 60 min; series mostly up to 57.1 µM. In short, it runs like this:
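Human CYP3A4 (20 nM) with Luciferin-PPXE at 25 uM (its KM) in 200 mM KPO4; 10 min compound preincubation, then NADPH regeneration and 60 min reaction at RT. Luciferin read by luminescence; normalized to 57 uM ketoconazole full inhibition.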
(In general: In qHTS, concentration-response curves come from the screen itself.)

In assay [11] the target is Dual specificity protein kinase CLK4 (Homo sapiens) (UniProt Q9HAZ1). Put plainly: qHTS Assay for Inhibitors of CDC-like Kinase 4 (Kinase-Glo Assay) (AID 1770). Also: % is scaled to controls: 0 for no effect and ±100 for the full control effect; nearly all actives have a fitted effect of over 65% in size. As to conditions: recombinant Clk4, Kinase-Glo ATP depletion luminescence; series mostly up to 66.7 µM. An outline of the steps:
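Recombinant human Clk4 (25 nM) phosphorylated RS repeat peptide (100 uM) with 1 uM ATP in Tris pH 7.5/MgCl2/EGTA/DTT/Triton buffer for 4.5 h at room temperature. Residual ATP was quantified by Kinase-Glo luciferase luminescence.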

For assay [12] the target is unchanged. Put plainly: qHTS Assay for Inhibitors of CDC-like Kinase 4 (ADP-Glo Assay) (AID 1771). Also: % is scaled to controls: 0 for no effect and ±100 for the full control effect; nearly all actives have a fitted effect of over 70% in size. The following applies: recombinant CLK4, ADP-Glo luminescence; series mostly up to 80 µM. An outline of the steps:
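Kinase reaction: Clk4 at 25 nM, RS repeat peptide substrate at 100 uM, ATP at 1 uM, 1 hr, room temperature. Product ADP detected as luciferase signal via ADP-Glo.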

For assay [13] the target is unchanged. Put plainly: qHTS Assay for Inhibitors of CDC-like Kinase 4 (ADP-FP Assay) (AID 1795). Also: % is scaled to controls: 0 for no effect and ±100 for the full control effect; nearly all actives have a fitted effect of over 60% in size. As to conditions: Transcreener ADP fluorescence polarization; series mostly up to 50 µM. In short, it runs like this:
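Recombinant human Clk4 (6.25 nM) phosphorylated RS repeat peptide (100 uM) with 1 uM ATP in Tris pH 7.5/MgCl2/EGTA/DTT/Triton buffer for one hour. ADP was quantified by Transcreener competitive fluorescence polarization against an ADP calibration curve.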

The target in assay [14] is Ubiquitin carboxyl-terminal hydrolase 1 (Homo sapiens) (UniProt O94782). The assay is described as follows: Inhibitors of USP1/UAF1: Pilot qHTS (AID 504865).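 Also: rhodamine fluorescence freed from ubiquitin-rhodamine substrate followed over time; top concentration of the series differs between compounds; % is scaled to controls: 0 for no effect and ±100 for the full control effect; nearly all actives have a fitted effect of over 35% in size.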 The following applies: purified USP1/UAF1, Ub-rhodamine cleavage fluorescence; series mostly up to 54.9 µM. In short, it runs like this:
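USP1/UAF1 complex (1nM) preincubated with compound 15 min at room temperature, then Ub-Rho substrate (150nM final) added. Fluorescence read kinetically at 480/540 nm, 6 reads every 60 seconds. Buffer: 50mM HEPES pH 7.8, 0.5mM EDTA, 0.1 mg/ml BSA, 1mM TCEP, 0.01% Tween-20.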

Assay [15] can be described thus: Primary qHTS for small molecule stabilizers of the endoplasmic reticulum resident proteome: Secreted ER Calcium Modulated Protein (SERCaMP) assay (AID 1508630). Also: % is scaled to controls: 0 for no effect and ±100 for the full control effect. As to conditions: SH-SY5Y GLuc-SERCaMP (Gaussia luciferase released on ER calcium loss) secretion, thapsigargin, luminescence; series mostly up to 38.4 µM. In short, it runs like this: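 GLuc-SERCaMP-expressing SH-SY5Y cells, pretreated 16 h with compound, are challenged with thapsigargin to empty ER calcium stores; after 4 h, coelenterazine is added directly to the medium and luminescence is imaged.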

Assay [16] deals with Cytochrome P450 3A4 (Homo sapiens) (UniProt P08684). The assay is described as follows: qHTS Assay for Inhibitors and Substrates of Cytochrome P450 3A4 (AID 884). Also: nearly all actives have a fitted effect of over 50% in size. Also: potency is read from the fitted curve at half-maximal effect. As to conditions: recombinant CYP3A4, Luciferin-PPXE luminescence; series mostly up to 57.1 µM. In short, it runs like this: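 20 nM human CYP3A4 with 25 uM Luciferin-PPXE (at KM) in 200 mM KPO4, preincubated 10 min with compound; NADPH regeneration started a 60 min RT reaction. Luciferin detected by luminescence, normalized to 57 uM ketoconazole as full inhibition.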

The target in assay [17] is Cytochrome P450 2C19 (Homo sapiens) (UniProt P33261). Put plainly: qHTS Assay for Inhibitors and Substrates of Cytochrome P450 2C19 (AID 899). Also: potency is read from the fitted curve at half-maximal effect; nearly all actives have a fitted effect of over 60% in size. As to conditions: recombinant CYP2C19, luciferin-H EGE luminescence; series mostly up to 57.1 µM. An outline of the steps:
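Human CYP2C19 (5nM) with Luciferin-H EGE at 10uM (its KM) in 50mM KPO4 was preincubated with compound for 10 min at 37C. NADPH regeneration started a 60 min 37C reaction. Luciferin was read by luminescence, normalized to 57uM ketoconazole.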

Unmarked numbers belong to inactive results. Records with an inconclusive call do not appear. Calls of active or inactive are those of the source. Unless noted, calls follow the shape of the dose curve; as a rule, active = well fitted curve in the direction sought with a large enough effect; inconclusive = small, poorly fitted or top-dose-only effect, or another doubt; inactive = no such curve, though single readings can be large; an effect the other way counts as inactive or inconclusive.

Sequence of 3',5'-cyclic-AMP phosphodiesterase 4B (Homo sapiens) (Q07343 whole entry, looked up): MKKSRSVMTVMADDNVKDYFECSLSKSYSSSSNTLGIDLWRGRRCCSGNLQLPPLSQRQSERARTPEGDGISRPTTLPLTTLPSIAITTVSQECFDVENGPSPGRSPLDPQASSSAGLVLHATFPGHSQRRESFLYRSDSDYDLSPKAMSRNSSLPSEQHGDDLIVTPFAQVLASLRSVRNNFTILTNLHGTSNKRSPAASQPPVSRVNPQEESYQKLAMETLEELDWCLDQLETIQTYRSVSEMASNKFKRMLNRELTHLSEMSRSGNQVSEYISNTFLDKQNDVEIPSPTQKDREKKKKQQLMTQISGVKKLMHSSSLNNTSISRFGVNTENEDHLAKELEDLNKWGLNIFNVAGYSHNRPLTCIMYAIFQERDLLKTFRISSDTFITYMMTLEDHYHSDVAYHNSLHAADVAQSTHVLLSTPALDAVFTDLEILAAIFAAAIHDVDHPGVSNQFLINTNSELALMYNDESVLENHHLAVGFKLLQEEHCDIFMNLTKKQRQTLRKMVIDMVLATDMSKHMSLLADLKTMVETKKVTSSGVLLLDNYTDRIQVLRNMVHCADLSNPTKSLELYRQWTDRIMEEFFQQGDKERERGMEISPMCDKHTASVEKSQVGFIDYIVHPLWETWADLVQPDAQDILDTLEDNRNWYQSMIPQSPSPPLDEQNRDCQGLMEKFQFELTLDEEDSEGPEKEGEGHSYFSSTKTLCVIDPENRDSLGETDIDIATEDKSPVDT
Sequence of Glucocorticoid receptor (Homo sapiens) (P04150 whole entry, looked up): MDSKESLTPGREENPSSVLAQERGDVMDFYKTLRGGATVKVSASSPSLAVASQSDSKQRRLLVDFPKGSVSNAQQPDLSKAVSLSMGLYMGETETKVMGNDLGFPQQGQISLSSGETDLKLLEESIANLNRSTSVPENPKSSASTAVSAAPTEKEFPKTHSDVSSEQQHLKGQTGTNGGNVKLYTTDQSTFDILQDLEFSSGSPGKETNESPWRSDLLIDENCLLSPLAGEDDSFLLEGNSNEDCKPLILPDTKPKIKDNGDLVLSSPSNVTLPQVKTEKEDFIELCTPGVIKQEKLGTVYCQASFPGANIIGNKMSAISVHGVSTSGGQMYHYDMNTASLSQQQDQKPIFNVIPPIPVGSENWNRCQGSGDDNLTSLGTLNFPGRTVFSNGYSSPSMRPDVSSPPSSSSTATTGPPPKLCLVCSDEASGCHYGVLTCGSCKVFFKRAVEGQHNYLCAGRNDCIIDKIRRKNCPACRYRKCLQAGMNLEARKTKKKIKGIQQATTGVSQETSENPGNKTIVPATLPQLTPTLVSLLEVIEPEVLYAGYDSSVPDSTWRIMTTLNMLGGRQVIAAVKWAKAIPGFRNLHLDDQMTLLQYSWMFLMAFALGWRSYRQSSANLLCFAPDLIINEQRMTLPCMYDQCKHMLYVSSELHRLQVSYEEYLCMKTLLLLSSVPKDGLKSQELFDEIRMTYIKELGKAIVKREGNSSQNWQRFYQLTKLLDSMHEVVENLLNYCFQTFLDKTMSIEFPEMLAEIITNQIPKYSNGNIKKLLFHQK
Sequence of Cytochrome P450 1A2 (Homo sapiens) (P05177 whole entry, looked up): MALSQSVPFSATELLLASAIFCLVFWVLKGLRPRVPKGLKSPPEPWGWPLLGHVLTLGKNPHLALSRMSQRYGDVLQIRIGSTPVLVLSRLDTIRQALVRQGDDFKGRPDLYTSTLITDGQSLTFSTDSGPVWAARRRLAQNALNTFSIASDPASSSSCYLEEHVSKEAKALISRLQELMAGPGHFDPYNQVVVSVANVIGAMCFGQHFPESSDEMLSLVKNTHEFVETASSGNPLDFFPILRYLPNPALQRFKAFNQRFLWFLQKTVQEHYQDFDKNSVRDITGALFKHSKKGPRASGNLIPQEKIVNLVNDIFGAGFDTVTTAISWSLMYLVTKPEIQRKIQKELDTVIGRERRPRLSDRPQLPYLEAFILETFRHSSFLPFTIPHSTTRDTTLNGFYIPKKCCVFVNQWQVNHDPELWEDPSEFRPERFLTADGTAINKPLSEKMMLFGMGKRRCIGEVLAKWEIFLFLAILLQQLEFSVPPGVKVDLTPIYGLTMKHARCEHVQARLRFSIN
Sequence of Ubiquitin carboxyl-terminal hydrolase 1 (Homo sapiens) (O94782 whole entry, looked up): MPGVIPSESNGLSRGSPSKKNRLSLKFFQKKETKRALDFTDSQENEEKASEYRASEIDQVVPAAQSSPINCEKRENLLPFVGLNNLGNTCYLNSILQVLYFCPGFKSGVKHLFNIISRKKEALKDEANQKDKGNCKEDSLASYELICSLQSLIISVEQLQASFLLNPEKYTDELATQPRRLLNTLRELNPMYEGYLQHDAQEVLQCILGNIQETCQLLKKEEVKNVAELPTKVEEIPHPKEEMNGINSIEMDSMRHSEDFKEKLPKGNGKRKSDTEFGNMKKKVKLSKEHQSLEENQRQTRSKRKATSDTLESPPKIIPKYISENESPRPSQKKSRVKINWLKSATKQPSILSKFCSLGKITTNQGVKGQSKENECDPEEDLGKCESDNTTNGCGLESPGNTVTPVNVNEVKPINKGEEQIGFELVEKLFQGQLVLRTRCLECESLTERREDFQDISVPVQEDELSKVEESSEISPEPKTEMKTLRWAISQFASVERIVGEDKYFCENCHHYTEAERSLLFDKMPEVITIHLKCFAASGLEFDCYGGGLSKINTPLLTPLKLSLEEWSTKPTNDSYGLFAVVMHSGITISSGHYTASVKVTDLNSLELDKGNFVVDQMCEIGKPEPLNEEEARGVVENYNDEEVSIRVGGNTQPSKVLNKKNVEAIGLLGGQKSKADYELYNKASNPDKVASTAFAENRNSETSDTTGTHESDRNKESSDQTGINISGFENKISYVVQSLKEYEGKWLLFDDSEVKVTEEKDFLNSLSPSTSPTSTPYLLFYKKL
Sequence of Cytochrome P450 3A4 (Homo sapiens) (P08684 whole entry, looked up): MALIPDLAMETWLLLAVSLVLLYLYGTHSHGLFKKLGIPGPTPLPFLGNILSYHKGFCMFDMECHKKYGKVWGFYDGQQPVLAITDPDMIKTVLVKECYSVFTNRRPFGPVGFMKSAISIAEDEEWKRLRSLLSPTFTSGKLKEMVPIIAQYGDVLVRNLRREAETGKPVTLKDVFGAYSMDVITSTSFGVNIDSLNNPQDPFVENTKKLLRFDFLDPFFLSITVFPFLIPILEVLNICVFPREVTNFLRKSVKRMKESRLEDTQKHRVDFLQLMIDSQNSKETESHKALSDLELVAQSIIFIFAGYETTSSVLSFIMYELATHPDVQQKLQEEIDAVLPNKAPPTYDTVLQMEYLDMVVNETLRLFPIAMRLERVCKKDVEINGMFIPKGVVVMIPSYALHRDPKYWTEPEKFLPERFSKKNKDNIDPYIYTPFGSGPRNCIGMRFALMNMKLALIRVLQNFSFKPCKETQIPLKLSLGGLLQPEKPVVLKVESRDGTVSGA
Sequence of Dual specificity protein kinase CLK4 (Homo sapiens) (Q9HAZ1 whole entry, looked up): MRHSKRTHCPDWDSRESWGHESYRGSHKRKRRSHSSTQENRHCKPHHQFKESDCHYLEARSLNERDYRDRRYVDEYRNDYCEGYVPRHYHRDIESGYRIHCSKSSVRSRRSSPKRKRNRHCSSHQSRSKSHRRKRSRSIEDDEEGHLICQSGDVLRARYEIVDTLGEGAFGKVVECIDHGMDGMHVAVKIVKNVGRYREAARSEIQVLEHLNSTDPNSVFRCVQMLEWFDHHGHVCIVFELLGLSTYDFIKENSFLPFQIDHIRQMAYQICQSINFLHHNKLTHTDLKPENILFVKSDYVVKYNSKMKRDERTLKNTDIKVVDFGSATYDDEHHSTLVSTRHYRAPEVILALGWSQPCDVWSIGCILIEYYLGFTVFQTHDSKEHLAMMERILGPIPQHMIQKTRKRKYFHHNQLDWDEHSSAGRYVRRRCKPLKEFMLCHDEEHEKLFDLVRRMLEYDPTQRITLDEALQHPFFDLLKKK
Sequence of Lysosomal acid glucosylceramidase (Homo sapiens) (P04062 whole entry, looked up): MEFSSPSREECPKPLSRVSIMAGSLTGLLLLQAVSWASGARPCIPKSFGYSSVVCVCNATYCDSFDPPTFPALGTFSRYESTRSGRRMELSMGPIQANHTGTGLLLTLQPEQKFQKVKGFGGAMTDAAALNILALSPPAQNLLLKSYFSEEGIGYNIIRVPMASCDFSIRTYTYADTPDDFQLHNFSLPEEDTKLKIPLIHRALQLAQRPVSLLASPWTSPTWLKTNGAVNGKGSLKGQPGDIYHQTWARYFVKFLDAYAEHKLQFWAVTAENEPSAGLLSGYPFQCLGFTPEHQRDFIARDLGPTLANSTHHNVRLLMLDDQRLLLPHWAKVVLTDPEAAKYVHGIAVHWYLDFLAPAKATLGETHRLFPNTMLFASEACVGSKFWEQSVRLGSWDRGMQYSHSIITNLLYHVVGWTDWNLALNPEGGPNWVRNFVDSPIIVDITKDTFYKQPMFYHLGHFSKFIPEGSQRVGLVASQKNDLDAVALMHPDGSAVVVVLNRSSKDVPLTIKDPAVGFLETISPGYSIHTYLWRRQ
Sequence of Cytochrome P450 2C19 (Homo sapiens) (P33261 whole entry, looked up): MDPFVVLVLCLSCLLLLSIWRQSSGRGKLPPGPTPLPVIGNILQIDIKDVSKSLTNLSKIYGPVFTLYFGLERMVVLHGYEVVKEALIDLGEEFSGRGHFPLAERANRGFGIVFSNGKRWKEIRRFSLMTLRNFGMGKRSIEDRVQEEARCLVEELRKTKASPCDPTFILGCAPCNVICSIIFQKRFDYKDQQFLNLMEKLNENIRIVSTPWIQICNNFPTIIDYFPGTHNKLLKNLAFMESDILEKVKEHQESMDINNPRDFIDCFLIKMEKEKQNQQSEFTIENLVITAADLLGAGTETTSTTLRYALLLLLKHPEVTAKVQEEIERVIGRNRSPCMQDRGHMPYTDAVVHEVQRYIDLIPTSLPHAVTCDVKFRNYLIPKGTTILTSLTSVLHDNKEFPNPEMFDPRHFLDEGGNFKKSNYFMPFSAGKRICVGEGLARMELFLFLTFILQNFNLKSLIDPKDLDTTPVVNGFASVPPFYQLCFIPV

As to `CCNc1ncc2nc(-c3ccc(OC)cc3)c(=O)n(CCC#N)c2n1`, the Potency is greater than 11.4 µM in assay [1], 10 µM (active) in assay [3], greater than 9.22 µM in [6] and greater than 46 µM in [7]. The figures for the activity change, negative = inhibition in assay [2] and in [4] were -5.2% and -15.6%, respectively. In assay [5], the activity, negative = inhibition is -7.35%. Further, the Potency entry in assay [8], in assay [9], in [10], in assay [11], in assay [12] and in [13] was “inactive” in each case. Moreover, the Potency entry in assay [14] was “inactive”. In addition, the outcome in assay [15] was inactive.

Turning to `CN1CCN(c2ncncc2-c2cccnc2)CC1`, the Potency in assay [1] was greater than 11.4 µM; in assay [3] it was 25.1 µM (active); in assay [6], greater than 46 µM; in assay [7] it was greater than 46 µM. The values for the activity change, negative = inhibition in assay [2] and in assay [4] were 2.82% and -6.42%, respectively. Besides, in assay [5], the activity, negative = inhibition was -20.2%. Moreover, the Potency result in [8], in assay [9], in assay [10], in [11], in assay [12] and in assay [13] was “inactive” in each case. The Potency entry in assay [14] is “inactive”. The result in assay [15] was inactive.

As for `COc1ccc(CNc2ncncc2-c2c(C)noc2C)c(OC)c1`, the Potency in [1] was greater than 11.4 µM; in assay [3] it was 25.1 µM (active); in assay [6], greater than 46 µM; in [7] it was greater than 46 µM; in [16], 1.26 µM (active). The activity change, negative = inhibition in [2] is -10.6%; in assay [4], 9.48%. Besides, in assay [5], the activity, negative = inhibition is 2.92%. For the same molecule, the Potency result in assay [8], in assay [9], in [10], in [11], in assay [12] and in [13] was “inactive” throughout. In addition, the Potency entry in assay [14] was “inactive”. Further, in assay [15], the result was inactive.

In the case of `COc1cccc(Cn2c(=O)c(-c3ccc(Cl)cc3)nc3cnc(N4CCN(C)CC4)nc32)c1`, the Potency in [1] is greater than 11.4 µM; in assay [6] it was greater than 9.22 µM; in assay [7] it was greater than 46 µM. In addition, the activity change, negative = inhibition is 17.8% in assay [2] and 23.1% in [4]. Also, the Potency entry in [3], in assay [8], in assay [9], in assay [16], in assay [11] and in [12] was “inactive” in each case. Besides, the Potency result in [13] and in assay [14] was “inactive” throughout. In assay [5], the activity, negative = inhibition is 4.58%. Moreover, the outcome in assay [15] was inactive.

`CN(C)C(=O)c1ccc(-c2cncnc2NCc2cccnc2)cc1`: the Potency in assay [1] was greater than 11.4 µM; in assay [3], 5.01 µM (active); in assay [6] it was greater than 46 µM; in assay [7], greater than 46 µM; in [16], 5.01 µM (active); in assay [17], 2.51 µM (active). Further, the activity change, negative = inhibition in assay [2] is 22%; in assay [4] it was 3.94%. Besides, the activity, negative = inhibition in assay [5] is 17.6%. For the same molecule, the Potency result in assay [8], in assay [9], in assay [11], in [12], in assay [13] and in assay [14] was “inactive” in each case. Moreover, the result in assay [15] was inactive.

For the molecule `c1ccc(CNc2ncncc2-c2cccnc2)cc1`, the Potency in assay [1] is greater than 11.4 µM; in assay [3], 2.51 µM (active); in assay [6], greater than 46 µM; in assay [7], greater than 46 µM; in assay [16], 1.26 µM (active). In addition, the figures for the activity change, negative = inhibition in assay [2] and in [4] were 1.26% and -2.51%, respectively. The activity, negative = inhibition in assay [5] was -3.91%. Besides, the Potency entry in [8], in assay [9], in [10], in [11], in assay [12] and in assay [13] was “inactive” each time. Also, the Potency result in assay [14] was “inactive”. Further, the result in [15] was inactive.

The record behind these values is PubChem BioAssay (NCATS).
